Out of some 1,500 compounds screened, about 460 (31%) were called active. Roughly 1% stayed inconclusive and do not appear here.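 The calls were made as follows: active = curve reaches 40% activation over neutral controls at an AC40 no higher than the top valid tested concentration; inconclusive = no clear call, values can overlap the other calls; inactive = signal moving opposite to the expected increase, and the rest.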 Only a sample is shown. Entries with a potency or affinity are not part of this list.
Assay: GLuc-reported insulin release enhancers, glucose-stimulated beta cells – cell-based, INS-1E, Gaussia luciferase, luminescence, cherry-pick, set 2, dose response (AID 977607);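 also: 0% = median of the plate neutral control wells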
Conditions: INS-1E GLuc insulin secretion reporter, 2-3 h, stronger effect = higher value; at 35 µM, 100% = signal doubled over neutral wells unless noted

Max activation, inactive:
CCOc1nc(CC(C)C)c2c(c1C#N)CC(C)(C)OC2 -26.5%
O=C(NN(Cc1ccccc1)Cc1ccccc1)c1ccccc1 23.7% [at 1.2 µM, 100% = signal doubled over neutral wells]
Cn1cc(C(=O)NCC(=O)Nc2ccccc2Br)cn1 -16.7% [at 0.135 µM, 100% = signal doubled over neutral wells]
O=C(c1cc(-c2ccccc2)nc2ccccc12)N1CCCC1 -13.5% [at 11 µM, 100% = signal doubled over neutral wells]
COc1cc2ccc(C(C)=O)cc2cc1OC 29.7% [at 0.0016 µM, 100% = signal doubled over neutral wells]
COc1ccc(CC(=O)c2ccc(OC)c(OC)c2)cc1 18.3% [at 0.0016 µM, 100% = signal doubled over neutral wells]
COc1ccc(C(C)=O)cc1CSCc1cc(C(C)=O)ccc1OC 10.8%
CC(C)c1ccc2oc(=O)cc(CN3CCCCC3)c2c1 -12.8%
Cc1cc2oc(=O)cc(CN3CCOCC3)c2c(C)c1Cl -12.4% [at 0.0016 µM, 100% = signal doubled over neutral wells]
COc1ccc(-c2cc(C(F)(F)F)n3nc(C(=O)O)cc3n2)cc1OC 13.4%
Cc1ccccc1Cc1c(C)nc2c(C(=O)NCc3ccco3)cnn2c1C -44.9%
C[C@H]1[C@@H](c2ccccc2)Oc2c(Cl)cccc2S(=O)(=O)N1C -29.7% [at 11 µM, 100% = signal doubled over neutral wells]
CCN1CCN(c2nnc(-c3ccccc3)c3ccccc23)CC1 13.4% [at 0.135 µM, 100% = signal doubled over neutral wells]
COC(=O)Cn1cc(C#N)c2ccccc21 43% [at 0.42 µM, 100% = signal doubled over neutral wells]
CN(C)C(=O)c1ccc(-c2ccc([C@@H]3[C@@H](CO)N4C(=O)CN(C(=O)C5CC5)C[C@@H]34)cc2)cc1 31.8% [at 0.046 µM, 100% = signal doubled over neutral wells]
C/C=C1\COC(C(=O)NCc2ccccc2)(C(F)(F)F)C=C1C=C(C)C (configuration not stated) -29.1%
CN(c1ccc(F)cc1)S(=O)(=O)c1ccc(Cl)c(C(=O)NCC2CCCO2)c1 (configuration not stated) -19.1%
CN(C(=O)[C@H]1O[C@@H](n2cnc(C(N)=O)n2)[C@H](O)[C@@H]1O)c1ccccc1 -24.3% [at 1.2 µM, 100% = signal doubled over neutral wells]
CN1CCSc2ccc(C(=O)Nc3cccc(F)c3)cc21 -34.2%
Cc1nc2c(c(N3CCOCC3)n1)OCC(=O)N2 52.8%
COc1cc(C2N(C)CCC3(OCCO3)C2(C)C)cc(OC)c1OC (configuration not stated) -12.6% [at 0.0016 µM, 100% = signal doubled over neutral wells]
COc1ccc(-c2nnc3sc(-c4ccco4)nn23)cc1OC -14.1% [at 0.046 µM, 100% = signal doubled over neutral wells]
CCSc1nnc2ccc(-c3cccs3)nn12 23.8%
CC/C(O)=C1\C(=O)CC(c2ccccc2)CC1=NC(C)C (configuration not stated) -12.6% [at 1.2 µM, 100% = signal doubled over neutral wells]
CCN(CC)CCn1c(=N)n(CC(O)COc2ccccc2)c2ccccc21 (configuration not stated) -13.8% [at 3.8 µM, 100% = signal doubled over neutral wells]
Cc1ccc(C(CC(=O)O)NC(=O)c2ccc(S(=O)(=O)N3CC(C)OC(C)C3)cc2)cc1 (configuration not stated) -15.8% [at 0.42 µM, 100% = signal doubled over neutral wells]
CCOC1=C2[C@H](c3ccc(C)cc3)N(S(=O)(=O)c3ccc(C)cc3)C[C@H]2n2c(=O)n(-c3ccccc3)c(=O)n2C1 -23.2% [at 0.005 µM, 100% = signal doubled over neutral wells]
CNc1nc(N)c(C(=O)C(C)(C)C)s1 27.9% [at 11 µM, 100% = signal doubled over neutral wells]
CC1(C)Cc2c(c(-c3ccco3)nc3n[nH]c(N)c23)CO1 25% [at 0.135 µM, 100% = signal doubled over neutral wells]
CN=C1c2ccccc2CN1c1cccc(C(=O)OC)c1 14.7%
O=S(=O)(c1ccc(NCCCO)nc1)N1CCOCC1 -14.1% [at 0.015 µM, 100% = signal doubled over neutral wells]
COC(=O)c1c(C)oc(C)c1S(=O)(=O)Nc1ccc(C(C)C)cc1 -24.4%
Cc1ccc(-c2cnc3cccnn23)cc1F 39% [at 0.015 µM, 100% = signal doubled over neutral wells]
COC(=O)c1ccc(Oc2ccc(C(F)(F)F)cn2)cc1 -19.1% [at 0.135 µM, 100% = signal doubled over neutral wells]
Cc1nc2c(-c3ccc(F)cc3)cnn2c2c1CCC2 -15.5% [at 0.0016 µM, 100% = signal doubled over neutral wells]
COC(=O)C[C@@H]1C=C[C@H](NC(=O)Cc2ccccn2)[C@@H](CO)O1 -17.5% [at 0.015 µM, 100% = signal doubled over neutral wells]
COCCNC(=O)CCCn1c(=O)c2ccccc2n(Cc2ccccc2C#N)c1=O -20.3% [at 0.015 µM, 100% = signal doubled over neutral wells]
CCc1c(C(=O)Nc2ccc(C)c(C)c2)[nH]c(C)c1C(C)=O -21.4% [at 11 µM, 100% = signal doubled over neutral wells]
COc1ccc(S(=O)(=O)N2CCC(C(=O)NCc3ccccn3)CC2)cc1OC 32.9% [at 3.8 µM, 100% = signal doubled over neutral wells]
CCN(c1ccccc1)S(=O)(=O)c1ccc(OC)c(OC)c1 12.1%
COc1ccc(N2CCN(S(=O)(=O)c3ccc(-c4cc(C)no4)s3)CC2)cc1 -17.8% [at 0.135 µM, 100% = signal doubled over neutral wells]
COc1ccc(CN(C)C(=O)c2cc(-c3ccc(OC)c(OC)c3)nc3ccccc23)c(OC)c1 -23.5%
COc1ccc(-c2cc(C(=O)N(C)Cc3ccc(OC)c(OC)c3OC)c3ccccc3n2)cc1OC 13.2% [at 11 µM, 100% = signal doubled over neutral wells]
c1cn2cc(-c3ccc(CN4CCOCC4)cc3)ccc2n1 -25.5% [at 3.8 µM, 100% = signal doubled over neutral wells]
O=c1[nH]c2cc(Cl)ccc2n(CCNc2ncc(C(F)(F)F)cc2Cl)c1=O -28.9% [at 3.8 µM, 100% = signal doubled over neutral wells]
COc1ccc(-c2cc3nc4ccccc4n3c(N)c2C#N)cc1 -29% [at 0.135 µM, 100% = signal doubled over neutral wells]
O=C(O)c1ccc(-c2nc(-c3ccccc3)c(-c3cccs3)[nH]2)cc1 6.45% [at 1.2 µM, 100% = signal doubled over neutral wells]
COc1ccc(-c2ocnc2C(=O)Nc2ccc(N3CCOCC3)cc2N2CCOCC2)cc1OC -29.2%
COc1ccc(C2CC(c3ccc(OC)c(OC)c3)=NN2C(=O)c2ccccc2)cc1 (configuration not stated) -8.01% [at 0.0016 µM, 100% = signal doubled over neutral wells]
O=c1c2ccccc2c(-c2ccccc2)nn1-c1ccccn1 -14.4%
COc1ccc(CNC(=O)C2Cc3c(-c4cccc(F)c4)ccnc3O2)cc1OC (configuration not stated) -18.6% [at 0.015 µM, 100% = signal doubled over neutral wells]
COc1cc2c3nnc(-c4ccccc4)c-3cn(Cc3ccccc3F)c2cc1OC -22.1% [at 0.135 µM, 100% = signal doubled over neutral wells]
COc1ccccc1Cn1c(=O)oc2ccccc21 -27.7% [at 0.005 µM, 100% = signal doubled over neutral wells]
FC(F)(F)c1ccc(Cl)c(-n2c(Cc3cccs3)n[nH]c2=S)c1 -14.3% [at 0.005 µM, 100% = signal doubled over neutral wells]
COc1ccc(/C=C2/SC(=O)N(NS(=O)(=O)c3ccccc3)C2=S)cc1OC -21.6% [at 0.015 µM, 100% = signal doubled over neutral wells]
CC1(C)CCCC(C)(C)N1CC(O)COCCOc1ccc(Br)cc1 (configuration not stated) -12.4%
CCS(=O)(=O)c1nc(S(=O)(=O)c2ccc(C)cc2)c(N2CCC(O)CC2)s1 -18.3% [at 0.42 µM, 100% = signal doubled over neutral wells]

From PubChem BioAssay AID977607 (Broad Institute, 2014)
